Laboratory results as given in PubChem BioAssay.
A number with no mark means an inactive call. Active and inactive are the calls of the source. Rule as the data show it, unless noted: active = inhibition above about 44%; inactive = the rest.

How the values were obtained:
[1] = target: Nuclear receptor coactivator 3 (Homo sapiens) (UniProt Q9Y6Q9); experiment: NCOA3 GAL4-fusion reporter inhibition – cell-based, luminescence, quadruplicate, confirmation (AID 588792;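 active = mean inhibition over 43.08%, the solvent-only control mean plus 3 SD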;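 also: 0% = DMSO treated cells and 100% = gossypol at 36 µM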); conditions: HEK293 GAL4-SRC3 luciferase reporter, at 3.6 µM, active compounds read high
[2] = system: transactivating tegument protein VP16 (Human herpesvirus 1), Gal4-VP16 luciferase reporter; experiment: repression of VP16-driven luciferase reporter – cell-based, luminescence, high throughput, counter-screen for SRC3 inhibitor project (AID 588794; in the data active = inhibition above about 30%); conditions: mammalian cells, at 3.6 µM, active compounds read high
[3] = target: Nuclear receptor coactivator 1 (Homo sapiens) (UniProt Q15788); experiment: NCOA1 GAL4-fusion reporter inhibition – cell-based, luminescence, quadruplicate, confirmation (AID 588820;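 active = mean inhibition above 46.68%, the untreated control wells mean plus 3 SD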;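 also: 0% = DMSO wells and 100% = gossypol 36 µM treated wells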); conditions: HEK293 GAL4-SRC1 luciferase reporter, at 3.6 µM, active compounds read high
[4] = repression of VP16-driven luciferase reporter – cell-based, luminescence, high throughput, counter-screen for SRC1 inhibitor project (AID 588824; in the data active = inhibition above about 25%); conditions: cell-based VP16 transactivation luciferase luminescence; at 3.6 µM; active compounds read high
[5] = StAR promoter reporter inhibitors, counter-screen for LRH-1 inverse agonist project, cell-based, luminescence, high throughput (AID 651611; in the data active = inhibition above about 28%); conditions: StAR promoter luciferase reporter counterscreen, at 3.6 µM, active compounds read high
[6] = target: Nuclear receptor subfamily 5 group A member 2 (Homo sapiens) (UniProt O00482); experiment: NR5A2 activity suppression in reporter cells – cell-based, luminescence, confirmation (AID 651613; in the data active = inhibition above about 42%;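 also: HEK293T cells co-transfected with LRH-1 and StAR promoter luciferase reporter; 0% = vehicle wells and 100% = parental cells lacking receptor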); conditions: cell-based LRH-1 luciferase reporter, inverse agonism; at 3.6 µM; active compounds read high
[7] = target: Steroidogenic factor 1 (Homo sapiens) (UniProt Q13285); experiment: inverse agonism at SF1 nuclear receptor – cell-based, luminescence, high throughput, counter-screen for LRH-1 inverse agonist project (AID 651614); conditions: cell-based SF1 luciferase reporter, at 3.6 µM, active compounds read high;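 also: cells cotransfected with StAR promoter reporter and SF1 expression vector; 0% = vehicle on cells with receptor and 100% = vehicle on cells lacking receptor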
[8] = compounds suppressing VP16-driven luciferase signal – cell-based, luminescence, high throughput, counter-screen for LRH-1 inverse agonist project (AID 651615; in the data active = inhibition above about 33%); conditions: Gal4-VP16 luciferase reporter cells, at 3.6 µM, active compounds read high

Chain of Steroidogenic factor 1 (Homo sapiens) (Q13285 whole entry, looked up, the tested form may be a part): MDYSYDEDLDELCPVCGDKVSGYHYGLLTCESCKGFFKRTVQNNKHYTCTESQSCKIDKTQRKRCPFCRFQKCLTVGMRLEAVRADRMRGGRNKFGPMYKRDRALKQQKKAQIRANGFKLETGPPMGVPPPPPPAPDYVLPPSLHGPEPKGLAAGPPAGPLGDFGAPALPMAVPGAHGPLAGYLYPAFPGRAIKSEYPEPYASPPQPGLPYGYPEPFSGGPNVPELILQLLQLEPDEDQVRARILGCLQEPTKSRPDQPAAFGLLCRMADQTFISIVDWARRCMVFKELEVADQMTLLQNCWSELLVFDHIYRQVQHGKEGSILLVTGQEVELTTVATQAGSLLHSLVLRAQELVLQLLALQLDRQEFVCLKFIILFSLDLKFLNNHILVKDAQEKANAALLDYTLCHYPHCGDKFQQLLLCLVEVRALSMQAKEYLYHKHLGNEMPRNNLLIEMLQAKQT
Chain of Nuclear receptor coactivator 1 (Homo sapiens) (Q15788 whole entry, looked up, the tested form may be a part): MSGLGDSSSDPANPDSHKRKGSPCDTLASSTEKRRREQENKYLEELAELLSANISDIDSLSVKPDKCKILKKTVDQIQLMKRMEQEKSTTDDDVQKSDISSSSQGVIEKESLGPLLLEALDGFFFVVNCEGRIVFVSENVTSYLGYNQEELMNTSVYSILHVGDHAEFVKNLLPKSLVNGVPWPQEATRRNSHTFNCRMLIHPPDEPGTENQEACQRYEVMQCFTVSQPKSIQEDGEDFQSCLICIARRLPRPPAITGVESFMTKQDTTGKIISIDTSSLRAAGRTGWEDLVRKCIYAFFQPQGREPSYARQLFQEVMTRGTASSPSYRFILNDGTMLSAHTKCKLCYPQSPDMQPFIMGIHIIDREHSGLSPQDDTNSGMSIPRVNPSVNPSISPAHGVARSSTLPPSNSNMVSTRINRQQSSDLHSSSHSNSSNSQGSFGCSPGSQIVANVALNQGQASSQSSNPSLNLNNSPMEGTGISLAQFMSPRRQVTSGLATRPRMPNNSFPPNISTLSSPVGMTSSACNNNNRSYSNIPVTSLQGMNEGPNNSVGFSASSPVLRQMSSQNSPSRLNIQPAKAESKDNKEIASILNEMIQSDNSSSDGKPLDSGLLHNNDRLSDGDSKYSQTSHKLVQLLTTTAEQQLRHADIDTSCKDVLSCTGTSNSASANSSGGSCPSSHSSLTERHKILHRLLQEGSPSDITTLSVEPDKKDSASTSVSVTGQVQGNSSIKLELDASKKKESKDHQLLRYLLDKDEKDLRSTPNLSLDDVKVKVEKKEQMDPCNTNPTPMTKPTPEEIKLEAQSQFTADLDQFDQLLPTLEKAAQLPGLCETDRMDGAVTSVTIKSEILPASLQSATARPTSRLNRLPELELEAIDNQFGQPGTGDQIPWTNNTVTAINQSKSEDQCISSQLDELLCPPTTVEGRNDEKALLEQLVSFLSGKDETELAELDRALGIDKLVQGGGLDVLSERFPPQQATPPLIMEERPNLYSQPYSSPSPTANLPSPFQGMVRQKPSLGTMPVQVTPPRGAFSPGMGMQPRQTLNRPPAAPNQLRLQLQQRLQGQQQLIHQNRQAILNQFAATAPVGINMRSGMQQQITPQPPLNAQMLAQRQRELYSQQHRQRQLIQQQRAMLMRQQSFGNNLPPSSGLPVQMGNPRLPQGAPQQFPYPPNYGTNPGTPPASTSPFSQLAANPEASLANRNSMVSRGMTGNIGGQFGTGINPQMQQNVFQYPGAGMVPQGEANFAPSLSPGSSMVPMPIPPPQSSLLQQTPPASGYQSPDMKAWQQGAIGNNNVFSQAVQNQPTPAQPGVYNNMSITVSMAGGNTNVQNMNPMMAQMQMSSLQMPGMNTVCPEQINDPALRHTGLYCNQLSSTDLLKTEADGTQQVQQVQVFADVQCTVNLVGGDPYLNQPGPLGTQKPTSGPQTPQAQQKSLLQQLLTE
Chain of Nuclear receptor coactivator 3 (Homo sapiens) (Q9Y6Q9 whole entry, looked up, the tested form may be a part): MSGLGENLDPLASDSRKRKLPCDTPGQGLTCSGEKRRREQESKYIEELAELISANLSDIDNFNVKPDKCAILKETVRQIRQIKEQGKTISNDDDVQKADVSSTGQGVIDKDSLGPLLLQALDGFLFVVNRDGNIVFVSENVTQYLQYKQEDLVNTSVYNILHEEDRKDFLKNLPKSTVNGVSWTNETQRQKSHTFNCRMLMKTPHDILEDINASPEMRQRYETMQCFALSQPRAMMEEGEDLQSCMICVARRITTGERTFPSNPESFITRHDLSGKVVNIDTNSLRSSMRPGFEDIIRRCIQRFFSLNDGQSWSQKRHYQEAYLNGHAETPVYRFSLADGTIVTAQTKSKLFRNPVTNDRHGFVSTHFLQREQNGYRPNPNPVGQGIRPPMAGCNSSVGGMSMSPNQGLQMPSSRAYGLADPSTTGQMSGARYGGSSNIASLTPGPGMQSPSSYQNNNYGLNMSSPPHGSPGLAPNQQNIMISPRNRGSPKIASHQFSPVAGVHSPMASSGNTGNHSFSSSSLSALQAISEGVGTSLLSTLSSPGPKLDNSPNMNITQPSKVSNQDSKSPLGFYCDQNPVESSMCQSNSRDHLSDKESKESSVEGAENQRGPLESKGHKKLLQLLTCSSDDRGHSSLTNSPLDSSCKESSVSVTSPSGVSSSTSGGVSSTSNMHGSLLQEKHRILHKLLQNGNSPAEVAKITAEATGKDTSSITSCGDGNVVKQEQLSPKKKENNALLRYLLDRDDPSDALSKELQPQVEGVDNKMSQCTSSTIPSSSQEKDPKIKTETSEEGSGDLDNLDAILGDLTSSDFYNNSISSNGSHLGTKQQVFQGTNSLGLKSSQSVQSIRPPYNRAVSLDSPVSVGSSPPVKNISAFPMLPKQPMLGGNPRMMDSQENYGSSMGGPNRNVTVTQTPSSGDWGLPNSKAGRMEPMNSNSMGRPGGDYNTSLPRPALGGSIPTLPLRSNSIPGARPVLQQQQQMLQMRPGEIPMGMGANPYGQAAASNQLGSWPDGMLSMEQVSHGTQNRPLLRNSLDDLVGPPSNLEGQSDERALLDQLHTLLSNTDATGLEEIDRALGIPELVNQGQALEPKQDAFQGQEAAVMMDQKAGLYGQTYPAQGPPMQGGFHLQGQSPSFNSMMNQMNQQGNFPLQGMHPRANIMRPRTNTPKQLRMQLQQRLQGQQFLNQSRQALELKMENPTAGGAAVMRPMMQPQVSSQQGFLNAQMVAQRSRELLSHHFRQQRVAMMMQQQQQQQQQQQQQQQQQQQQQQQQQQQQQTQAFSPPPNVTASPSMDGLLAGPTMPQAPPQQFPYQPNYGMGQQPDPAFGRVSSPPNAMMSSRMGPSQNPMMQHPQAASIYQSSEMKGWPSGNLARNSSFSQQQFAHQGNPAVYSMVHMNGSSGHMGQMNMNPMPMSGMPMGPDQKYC
Chain of Nuclear receptor subfamily 5 group A member 2 (Homo sapiens) (O00482 whole entry, looked up): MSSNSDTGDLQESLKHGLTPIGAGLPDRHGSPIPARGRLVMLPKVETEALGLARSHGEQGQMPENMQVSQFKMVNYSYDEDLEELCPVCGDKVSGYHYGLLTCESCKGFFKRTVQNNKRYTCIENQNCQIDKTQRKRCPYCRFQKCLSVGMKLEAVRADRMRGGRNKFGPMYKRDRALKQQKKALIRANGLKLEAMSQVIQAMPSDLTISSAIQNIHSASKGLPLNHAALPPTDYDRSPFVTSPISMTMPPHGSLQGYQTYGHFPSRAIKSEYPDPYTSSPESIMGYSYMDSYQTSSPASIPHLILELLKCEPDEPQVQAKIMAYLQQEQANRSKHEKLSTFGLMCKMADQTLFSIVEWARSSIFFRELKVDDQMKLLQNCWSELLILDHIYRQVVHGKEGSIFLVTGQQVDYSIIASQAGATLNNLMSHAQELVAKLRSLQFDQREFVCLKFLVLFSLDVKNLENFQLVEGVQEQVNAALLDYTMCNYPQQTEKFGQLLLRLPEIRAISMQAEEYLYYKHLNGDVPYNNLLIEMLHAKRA

Question: Which inhibition [1] does the source give for `CCCCCc1ccc(OCCC[n+]2ccccc2)c(CCCCC)c1` here?
Answer: The inhibition was 45.8% (active).

Question: What about the inhibition [2] of the same molecule?
Answer: The inhibition was 60.7% (active).

Question: And the inhibition [3]?
Answer: Its inhibition is 31.3%.

Question: And the inhibition [4]?
Answer: The inhibition was 65.9% (active).

Question: What about the inhibition [5] of the same molecule?
Answer: The inhibition was 37.7% (active).

Question: And the inhibition [6]?
Answer: Its inhibition is 83.3% (active).

Question: And the inhibition [7]?
Answer: The inhibition was 68.1% (active).

Question: And the inhibition [8]?
Answer: The inhibition was 82.3% (active).

Question: For `CC(NC(=O)Nc1nnc(C(F)(F)F)s1)(C(F)(F)F)C(F)(F)F`, which inhibition [1] is on record?
Answer: The inhibition was 52.9% (active).

Question: What about the inhibition [2] of the same molecule?
Answer: Its inhibition is 72% (active).

Question: And the inhibition [3]?
Answer: The inhibition was 37.6%.

Question: What about the inhibition [4] of the same molecule?
Answer: Its inhibition is 79.1% (active).

Question: What about the inhibition [5] of the same molecule?
Answer: Its inhibition is 74.9% (active).

Question: And the inhibition [6]?
Answer: The inhibition was 99.7% (active).

Question: And the inhibition [7]?
Answer: Its inhibition is 89.4% (active).

Question: What about the inhibition [8] of the same molecule?
Answer: The inhibition was 93% (active).

Question: For `Cc1cccc(C(=O)Nc2sc3c(c2C(=O)O)CCCC3)c1`, which inhibition [1] is on record?
Answer: The inhibition was 37.5%.

Question: And the inhibition [2]?
Answer: Its inhibition is 59.1% (active).

Question: And the inhibition [3]?
Answer: Its inhibition is 25.5%.

Question: What about the inhibition [4] of the same molecule?
Answer: The inhibition was 58.2% (active).

Question: What about the inhibition [5] of the same molecule?
Answer: The inhibition was 53.6% (active).

Question: What about the inhibition [6] of the same molecule?
Answer: The inhibition was 85.8% (active).

Question: What about the inhibition [7] of the same molecule?
Answer: The inhibition was 82.3% (active).

Question: And the inhibition [8]?
Answer: Its inhibition is 68.9% (active).

Question: For `CC(=O)Nc1ccc(SCC(=O)c2cc(C)n(Cc3cccs3)c2C)cc1`, which inhibition [1] is on record?
Answer: The inhibition was 52.1% (active).

Question: And the inhibition [2]?
Answer: Its inhibition is 40.1% (active).

Question: And the inhibition [3]?
Answer: The inhibition was -1.59%.

Question: And the inhibition [4]?
Answer: Its inhibition is 5.47%.

Question: And the inhibition [5]?
Answer: The inhibition was -55.3%.

Question: And the inhibition [6]?
Answer: The inhibition was -90.8%.

Question: What about the inhibition [7] of the same molecule?
Answer: Its inhibition is -25.9%.

Question: What about the inhibition [8] of the same molecule?
Answer: Its inhibition is -31.9%.

Question: With `COc1ccccc1-[n+]1c(C)cc(/C=C2\Sc3ccccc3N2C)cc1C` as the molecule, how does the inhibition [1] read?
Answer: Its inhibition is 81.9% (active).

Question: And the inhibition [2]?
Answer: Its inhibition is 85.2% (active).

Question: And the inhibition [3]?
Answer: Its inhibition is 8.54%.

Question: And the inhibition [4]?
Answer: The inhibition was 79.1% (active).

Question: And the inhibition [5]?
Answer: Its inhibition is 38.9% (active).

Question: What about the inhibition [6] of the same molecule?
Answer: Its inhibition is 104% (active).

Question: And the inhibition [7]?
Answer: Its inhibition is 83.3% (active).

Question: And the inhibition [8]?
Answer: Its inhibition is 91% (active).

Question: Which inhibition [1] does the source give for `COc1ccc(-c2cn(-c3ccc(OC)cc3)c3[n+]2-c2ccccc2CC3)cc1` here?
Answer: Its inhibition is 46.3% (active).

Question: And the inhibition [2]?
Answer: The inhibition was 55.9% (active).

Question: What about the inhibition [3] of the same molecule?
Answer: Its inhibition is 34.7%.

Question: And the inhibition [4]?
Answer: The inhibition was 59.9% (active).

Question: And the inhibition [5]?
Answer: Its inhibition is 40.8% (active).

Question: What about the inhibition [6] of the same molecule?
Answer: The inhibition was 88.8% (active).

Question: And the inhibition [7]?
Answer: The inhibition was 82.3% (active).

Question: And the inhibition [8]?
Answer: Its inhibition is 77.8% (active).

Question: For `O=C(Nc1ccc(N2CCN(C(=O)c3ccccc3)CC2)cc1)c1ccc2c(c1)OCO2`, which inhibition [1] is on record?
Answer: The inhibition was 36.9%.

Question: And the inhibition [2]?
Answer: Its inhibition is 66.7% (active).

Question: What about the inhibition [3] of the same molecule?
Answer: The inhibition was 37.4%.

Question: What about the inhibition [4] of the same molecule?
Answer: The inhibition was 57.1% (active).

Question: And the inhibition [5]?
Answer: The inhibition was 50.2% (active).

Question: And the inhibition [6]?
Answer: Its inhibition is 64% (active).

Question: And the inhibition [7]?
Answer: The inhibition was 73.8% (active).

Question: And the inhibition [8]?
Answer: Its inhibition is 70.5% (active).

Question: Which inhibition [1] does the source give for `CCN1/C(=C/c2ccc3cccc(C)c3[n+]2CC)Sc2ccccc21` here?
Answer: The inhibition was 35.1%.

Question: What about the inhibition [2] of the same molecule?
Answer: Its inhibition is 63.3% (active).

Question: And the inhibition [3]?
Answer: The inhibition was 26%.

Question: What about the inhibition [4] of the same molecule?
Answer: Its inhibition is 71.4% (active).

Question: And the inhibition [5]?
Answer: Its inhibition is 57% (active).

Question: What about the inhibition [6] of the same molecule?
Answer: The inhibition was 105% (active).

Question: And the inhibition [7]?
Answer: The inhibition was 77% (active).

Question: What about the inhibition [8] of the same molecule?
Answer: Its inhibition is 80.5% (active).

Question: Which results are given for `N=c1ccn(CC(=O)c2ccc(-c3ccccc3)cc2)cc1`?
Answer: inhibition [1]: 37%; inhibition [2]: 43.3% (active); inhibition [3]: 26.1%; inhibition [4]: 57.5% (active); inhibition [5]: 46.2% (active); inhibition [6]: 92.8% (active); inhibition [7]: 76.3% (active); inhibition [8]: 76.5% (active)

Question: Which inhibition [1] does the source give for `N=c1c2c(n(Cc3ccc(Br)cc3)c3c1CCC3)CCCC2` here?
Answer: The inhibition was 51.3% (active).

Question: And the inhibition [2]?
Answer: The inhibition was 67.7% (active).

Question: What about the inhibition [3] of the same molecule?
Answer: The inhibition was 45.7%.

Question: What about the inhibition [4] of the same molecule?
Answer: The inhibition was 70.5% (active).

Question: And the inhibition [5]?
Answer: The inhibition was 60.2% (active).

Question: And the inhibition [6]?
Answer: Its inhibition is 111% (active).

Question: And the inhibition [7]?
Answer: The inhibition was 86.3% (active).

Question: What about the inhibition [8] of the same molecule?
Answer: Its inhibition is 89.9% (active).

Question: With `CCCCC(=O)NC(c1ccc(Cl)cc1Cl)c1ccc2cccnc2c1O` (stereo not drawn) as the molecule, how does the inhibition [1] read?
Answer: The inhibition was 39.4%.

Question: What about the inhibition [2] of the same molecule?
Answer: The inhibition was 24.5%.

Question: And the inhibition [3]?
Answer: Its inhibition is 27.4%.

Question: And the inhibition [4]?
Answer: The inhibition was 27.2% (active).

Question: And the inhibition [5]?
Answer: Its inhibition is 64% (active).

Question: What about the inhibition [6] of the same molecule?
Answer: Its inhibition is 82% (active).

Question: And the inhibition [7]?
Answer: Its inhibition is 60.9% (active).

Question: What about the inhibition [8] of the same molecule?
Answer: Its inhibition is 71.7% (active).

Question: For `COc1ccc(C)cc1NC(=O)c1nnn(Cc2cccc(C(F)(F)F)c2)c1N`, which inhibition [1] is on record?
Answer: Its inhibition is 10.7%.

Question: What about the inhibition [2] of the same molecule?
Answer: The inhibition was 41.8% (active).

Question: What about the inhibition [3] of the same molecule?
Answer: The inhibition was 27.5%.

Question: And the inhibition [4]?
Answer: Its inhibition is 53.3% (active).

Question: And the inhibition [5]?
Answer: The inhibition was 39.6% (active).

Question: What about the inhibition [6] of the same molecule?
Answer: Its inhibition is 56.2% (active).

Question: And the inhibition [7]?
Answer: Its inhibition is 57.3% (active).

Question: What about the inhibition [8] of the same molecule?
Answer: Its inhibition is 60.3% (active).

Question: Which results are given for `C=C1C(=O)C23C(O)C1CCC2C12CCCC(C)(COC(C)=O)C1C(O)C3(O)OC2` (stereo not drawn)?
Answer: inhibition [1]: 66.6% (active); inhibition [2]: 58.3% (active); inhibition [3]: 20.7%; inhibition [4]: 57.9% (active); inhibition [5]: 71.9% (active); inhibition [6]: 63.7% (active); inhibition [7]: 74.4% (active); inhibition [8]: 82.5% (active)

Question: Which results are given for `COc1cccc(/C=N/NC(=O)c2c(C)nc3ccc(Cl)cn23)c1O`?
Answer: inhibition [1]: 79.3% (active); inhibition [2]: 78.5% (active); inhibition [3]: 75.2% (active); inhibition [4]: 73.9% (active); inhibition [5]: 86.7% (active); inhibition [6]: 102% (active); inhibition [7]: 88.4% (active); inhibition [8]: 83.5% (active)

Question: For `Cc1onc(-c2ccccc2)c1C(=O)NC(=S)NNC(=O)c1ccc(O)cc1O`, which inhibition [1] is on record?
Answer: Its inhibition is 55.7% (active).

Question: What about the inhibition [2] of the same molecule?
Answer: Its inhibition is 75.7% (active).

Question: And the inhibition [3]?
Answer: Its inhibition is 69.8% (active).

Question: What about the inhibition [4] of the same molecule?
Answer: The inhibition was 80.5% (active).

Question: What about the inhibition [5] of the same molecule?
Answer: The inhibition was 62.8% (active).

Question: And the inhibition [6]?
Answer: Its inhibition is 95.8% (active).

Question: And the inhibition [7]?
Answer: The inhibition was 85.6% (active).

Question: And the inhibition [8]?
Answer: Its inhibition is 83.5% (active).

Question: For `CC(=O)NC(c1ccc2ccccc2c1)c1ccc2cccnc2c1O` (stereo not drawn), which inhibition [1] is on record?
Answer: The inhibition was 81.5% (active).

Question: What about the inhibition [2] of the same molecule?
Answer: Its inhibition is 79.2% (active).

Question: What about the inhibition [3] of the same molecule?
Answer: The inhibition was 70.4% (active).

Question: What about the inhibition [4] of the same molecule?
Answer: The inhibition was 74.3% (active).

Question: And the inhibition [5]?
Answer: The inhibition was 86.3% (active).

Question: What about the inhibition [6] of the same molecule?
Answer: The inhibition was 104% (active).

Question: And the inhibition [7]?
Answer: The inhibition was 87.6% (active).

Question: What about the inhibition [8] of the same molecule?
Answer: Its inhibition is 79.9% (active).
